Experimental data as given in PubChem BioAssay (NCATS).
Where “and” joins values, the source holds several entries; their conditions need not be identical. Identical values can stand only once. Inconclusive results are not listed. A call without a number means that no potency is given here. Some compounds were tested as several samples or in several runs, with calls that do not always agree. Calls of active or inactive are those of the source. The call rests on the fitted dose curve; in most records, active means well fitted activation curve with a large enough effect in the main read-out, with a control signal flat (not every such curve was filed as active); inconclusive means small, poorly fitted or top-dose-only effect, or effect the other way, or a change in a side signal; inactive means flat fitted curve, though single readings scatter.

Each compound was assayed against 3',5'-cyclic-AMP phosphodiesterase 4B (Homo sapiens) (UniProt Q07343) (assay: qHTS Assay for Inhibitors of PDE-IV (AID 607)). Details: HEK293 ACTOne CNG channel cells, membrane potential fluorescence; series mostly up to 22.9 µM.
3',5'-cyclic-AMP phosphodiesterase 4B (Homo sapiens), sequence (Q07343 whole entry, looked up): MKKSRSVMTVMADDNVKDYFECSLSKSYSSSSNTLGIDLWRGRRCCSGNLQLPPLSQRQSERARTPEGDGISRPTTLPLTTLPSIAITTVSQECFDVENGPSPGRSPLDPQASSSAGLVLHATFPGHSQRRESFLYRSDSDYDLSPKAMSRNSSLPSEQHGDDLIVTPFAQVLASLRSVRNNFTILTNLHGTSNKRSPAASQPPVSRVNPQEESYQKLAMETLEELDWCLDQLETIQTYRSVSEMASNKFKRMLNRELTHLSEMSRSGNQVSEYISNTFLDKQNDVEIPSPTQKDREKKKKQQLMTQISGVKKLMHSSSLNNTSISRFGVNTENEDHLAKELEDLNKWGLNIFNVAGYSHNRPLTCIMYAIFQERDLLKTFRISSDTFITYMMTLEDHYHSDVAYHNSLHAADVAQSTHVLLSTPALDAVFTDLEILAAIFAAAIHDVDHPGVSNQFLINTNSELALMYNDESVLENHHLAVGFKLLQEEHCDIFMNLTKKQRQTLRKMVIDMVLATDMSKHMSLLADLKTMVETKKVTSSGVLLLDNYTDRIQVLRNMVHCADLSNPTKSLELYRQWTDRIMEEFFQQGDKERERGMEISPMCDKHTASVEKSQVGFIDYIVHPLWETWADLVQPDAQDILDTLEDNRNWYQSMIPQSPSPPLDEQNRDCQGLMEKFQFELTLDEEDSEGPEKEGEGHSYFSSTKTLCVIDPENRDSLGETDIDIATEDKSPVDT
How it was run: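 Live HEK293 cells with a modified cyclic nucleotide-gated (CNG) channel report intracellular cAMP via membrane-potential dye fluorescence (ex 535/em 590 nm). Endogenous PDE-IV was targeted. Compounds were tested at up to 22.9 uM final; RO 20-1724 100 uM served as control.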
Potency means the concentration at half of the fitted maximal effect.

Row | Compound | Potency
1 | CCOC(=O)c1ncn2c1CN(C)C(=O)c1cc(F)ccc1-2 | inactive
2 | O=C(c1ccc(F)cc1)C1CCN(CCn2c(=O)[nH]c3ccccc3c2=O)CC1 | inactive
3 | CS(=O)(=O)Nc1ccc([N+](=O)[O-])cc1Oc1ccccc1 | inactive
4 | O=C1c2c(O)ccc(O)c2C(=O)c2c(NCCNCCO)ccc(NCCNCCO)c21 | inactive
5 | CCOC(=O)Nc1ccc(NCc2ccc(F)cc2)nc1N | inactive
6 | O=C1N(c2ccccc2)c2ccccc2C1(Cc1ccncc1)Cc1ccncc1 | inactive
7 | CN(C)CCCN1c2ccccc2CCc2ccc(Cl)cc21 | inactive
8 | CN(C)CCOC(c1ccccc1)c1ccccc1 | inactive
9 | COc1nc(C)nc(Cl)c1NC1=NCCN1 | inactive
10 | COC(=O)Nc1nc2ccc(C(=O)c3cccs3)cc2[nH]1 | inactive
11 | Cc1cc(C(C)(C)C)c(O)c(C)c1CC1=NCCN1 | inactive
12 | CN1CCN(CCCN2c3ccccc3Sc3ccc(Cl)cc32)CC1 | inactive
13 | CNCCCC12CCC(c3ccccc31)c1ccccc12 | inactive
14 | CN1C(C(=O)Nc2ccccn2)=C(O)c2ccccc2S1(=O)=O | inactive
15 | CN(C)c1nc(N(C)C)nc(N(C)C)n1 | inactive
16 | NCCCCCC(=O)O | inactive

Row | Compound | Potency
17 | CN(C)C(=O)C(CCN1CCC(O)(c2ccc(Cl)cc2)CC1)(c1ccccc1)c1ccccc1 | inactive and 3.79 µM (active)
18 | Cn1cnc2c1c(=O)[nH]c(=O)n2C | inactive
19 | CC[N+](CC)(CC)CCOc1cccc(OCC[N+](CC)(CC)CC)c1OCC[N+](CC)(CC)CC | inactive
20 | CN1CCC(=C2c3ccccc3CC(=O)c3sccc32)CC1 | inactive
21 | CN1CCN(C2=Nc3cc(Cl)ccc3Nc3ccccc32)CC1 | inactive
22 | CCOC(=O)C(C)(C)Oc1ccc(Cl)cc1 | inactive
23 | CN(Cc1cnc2nc(N)nc(N)c2n1)c1ccc(C(=O)N[C@@H](CCC(=O)O)C(=O)O)cc1 | inactive
24 | COc1cc2nc(N3CCN(C(=O)c4ccco4)CC3)nc(N)c2cc1OC | inactive
25 | OCCN(CCO)c1nc(N2CCCCC2)c2nc(N(CCO)CCO)nc(N3CCCCC3)c2n1 | inactive
26 | CN(C)C(=N)N=C(N)N | inactive
27 | Clc1ccccc1C(c1ccccc1)(c1ccccc1)n1ccnc1 | inactive
28 | Cn1ccc2cc3c(cc21)CCN3C(=O)Nc1cccnc1 | inactive
29 | O=C(c1ccc(OCCN2CCCCC2)cc1)c1c(-c2ccc(O)cc2)sc2cc(O)ccc12 | inactive
30 | O=c1c(O)c(-c2ccc(O)c(O)c2)oc2cc(O)cc(O)c12 | inactive
31 | Clc1ccc2c(c1)C(N1CCNCC1)=Nc1ccccc1O2 | inactive
32 | NC12CC3CC(CC(C3)C1)C2 | inactive
